Some test systems named below: DU-145 prostate; K-562 leukemia; MALME-3M melanoma; MDA-MB-231 breast; RXF 393 renal; SF-268 CNS; SF-295 CNS; SF-539 CNS; UACC-257 melanoma.
Assay in all cases: NCI-60 one-dose screen, 48 h (100 = growth as untreated, 0 = no growth, -100 = all killed)
The subject of a further experiment is M14 melanoma. To be noted: 10 µM.

Several values for one entry are separate records, joined by “and”; a condition that tells them apart may be missing. Equal values may be shown once. The panel holds about 83,000 compounds, 20% with a hit somewhere; the sample as a whole holds those more often.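 Method: cells in 96-well plates; compound added at one concentration; 48 h incubation; percent growth measured; values under 10 scored active.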 Activity calls are given as the source filed them.

As to `CC/C(=C(\c1ccccc1)c1ccc(OCCN(C)C)cc1)c1ccccc1`, the growth in the experiment on DU-145 prostate (10 µM) is 65.4% (inactive); with DU-145 prostate (12.5 µM) it was 9.12% (active); with K-562 leukemia (10 µM), 0.0322% (active); with K-562 leukemia (12.5 µM), -38.6% (active); in the experiment with MALME-3M melanoma (10 µM), -67.5% (active); in the experiment on MALME-3M melanoma (12.5 µM) it was -95.7% (active). In addition, the growth was 45.2% (inactive) with MDA-MB-231 breast (10 µM); -26.4% (active) in the experiment with MDA-MB-231 breast (12.5 µM); -22.4% (active) in the experiment on RXF 393 renal (10 µM); -56.8% (active) in the experiment on RXF 393 renal (12.5 µM); 56.7% (inactive) with SF-268 CNS (10 µM); 32.4% (inactive) in the experiment with SF-268 CNS (12.5 µM). Besides, the growth is 40.2% (inactive) in the experiment with SF-295 CNS (10 µM); -68% (active) in the experiment on SF-295 CNS (12.5 µM); -95.2% (active) in the experiment on SF-539 CNS (12.5 µM); -64.3% (active) in the experiment on UACC-257 melanoma (10 µM); -34.3% (active) in the experiment with UACC-257 melanoma (12.5 µM); -75% (active) in the experiment on M14 melanoma.
In the case of `CC[C@@]1(O)C(=O)OCc2c1cc1n(c2=O)Cc2cc3c(CN(C)C)c(O)ccc3nc2-1`, the growth is -18% (active) with DU-145 prostate (10 µM); -22.7% (active) in the experiment on K-562 leukemia (10 µM); -11% (active) and -39.7% (active) in the experiment on MALME-3M melanoma (10 µM); 35.9% (inactive) and 47.6% (inactive) in the experiment with MDA-MB-231 breast (10 µM); -63.5% (active) and 11.3% (inactive) in the experiment with RXF 393 renal (10 µM); 6.03% (active) and 13.3% (inactive) in the experiment on SF-268 CNS (10 µM). Besides, the growth is -31.3% (active) and -15% (active) in the experiment with SF-295 CNS (10 µM); -19% (active) and -42.7% (active) in the experiment on SF-539 CNS (10 µM); -57.9% (active) and 5.98% (active) in the experiment on UACC-257 melanoma (10 µM); -7.26% (active) and -31.9% (active) in the experiment with M14 melanoma.
Consider `COc1ccc2sc3cccc(NCCN(C)C)c3c(=O)c2c1`, for which the growth was 53.6% (inactive) and 14.8% (inactive) in the experiment with DU-145 prostate (10 µM); 17.2% (inactive) and -40.4% (active) in the experiment on K-562 leukemia (10 µM); 18.6% (inactive) and -90.3% (active) in the experiment on MALME-3M melanoma (10 µM); 42.1% (inactive) and -72.9% (active) with MDA-MB-231 breast (10 µM); 59.7% (inactive) and -15.9% (active) with RXF 393 renal (10 µM); 42.9% (inactive) and 12.4% (inactive) in the experiment on SF-268 CNS (10 µM). Moreover, the growth in the experiment on SF-295 CNS (10 µM) was -16.7% (active) and -31.7% (active); with SF-539 CNS (10 µM) it was 49.8% (inactive) and -8.1% (active); in the experiment with UACC-257 melanoma (10 µM), -83.3% (active); in the experiment with M14 melanoma, 59.1% (inactive) and -84.9% (active).
In the case of `CN(Cc1cnc2nc(N)nc(N)c2n1)c1ccc(C(=O)N[C@@H](CCC(=O)O)C(=O)O)cc1`, the growth is 31.8% (inactive) in the experiment with DU-145 prostate (2.5 µM); 39.6% (inactive) in the experiment with DU-145 prostate (10 µM); 23.8% (inactive) in the experiment on K-562 leukemia (2.5 µM); 23.3% (inactive) with K-562 leukemia (10 µM); 61.6% (inactive) in the experiment with MALME-3M melanoma (2.5 µM); 62% (inactive) with MALME-3M melanoma (10 µM). The growth in the experiment with MDA-MB-231 breast (2.5 µM) was 71.1% (inactive); in the experiment with MDA-MB-231 breast (10 µM), 59.9% (inactive); in the experiment with RXF 393 renal (2.5 µM), 18.7% (inactive); in the experiment with RXF 393 renal (10 µM), 13% (inactive); with SF-268 CNS (2.5 µM), 36.8% (inactive); in the experiment on SF-268 CNS (10 µM), 25.1% (inactive). Besides, the growth is 18.4% (inactive) in the experiment with SF-295 CNS (2.5 µM); 19.7% (inactive) with SF-295 CNS (10 µM); -3.25% (active) in the experiment on SF-539 CNS (2.5 µM); -0.266% (active) with SF-539 CNS (10 µM); 9.31% (active) with UACC-257 melanoma (2.5 µM); 12% (inactive) with UACC-257 melanoma (10 µM).

(Values after PubChem BioAssay (NCI).)
